Source: PubChem BioAssay (National Center for Advancing Translational Sciences (NCATS))
Compounds with a hit are over-represented: about 5.7% of the library has one in this group of screens.
ATXN viability – Viability Counterscreen for Primary qHTS for Inhibitors of ATXN expression; Potency, µM (top dose mostly 56.7 µM), most hits filed as cytotoxic; 0.49% of 400,000 active; S2 cells (HEK-293 line with an ATXN2-luciferase reporter) viability, CellTiter-Fluor protease fluorescence, 24 h; AID 651635, 2014; note: nearly all actives have a fitted effect of over 40% in size
ATXN2 expr inh – Primary qHTS for Inhibitors of ATXN expression. 0.72% of 360,000 active. HEK-293 ATXN2-luciferase reporter, luminescence, 24 h. Potency, µM (doses to about 57 µM), most hits filed as inhibitors; note: nearly all actives have a fitted effect of over 55% in size
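qHTS (up to 57 uM final) was run with 24 h compound exposure of reporter cells at 37 °C. Each well was multiplexed: SteadyGlo luminescence measured ATXN2-luciferase expression after a fluorogenic Gly-Phe-AFC viability readout (25 uM final).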
TGFb SMAD3 inh – qHTS for Inhibitors of TGF-b; HepG2 CAGA-GFP TGF-b/SMAD3 reporter, GFP fluorescence, 18 h; TGF-beta stimulated, 500 pg/mL final; Potency, µM (titrated, usually from 46.1 µM), most hits filed as inhibitors; 1.2% of 410,000 active; AID 588855, 2011; note: nearly all actives have a fitted effect of over 65% in size
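Cell-based qHTS in HEPG2 carrying a CAGA-GFP Smad reporter; compounds added before 500 pg/mL final TGF-beta, 18 h incubation at 37 degrees C, GFP fluorescence quantified per cell by imaging cytometry.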
IL1B secr inh – qHTS for Inhibitors of Inflammasome Signaling: IL-1-beta AlphaLISA Primary Screen; THP-1 LPS/ATP IL-1B secretion, AlphaLISA, 16 h; active compounds read low; activity change, % at 57.5 µM; 4.7% of 360,000 active; in the data active = activity change below about -50%; inconclusive = mostly about -30% to -49%
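Secreted IL-1B measured by AlphaLISA bead assay after 16 h compound exposure of THP-1 cells; compounds (final up to 57.5 uM) added 1 h before LPS (250 ng/mL) and ATP (1.25 mM) stimulation; lower signal means less secretion.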
HepG2 viability – qHTS for Inhibitors of TGF-b: Cytotox Counterscreen. HepG2 CAGA-GFP viability, ATP luminescence, 18 h. Potency, µM (top dose mostly 46.1 µM), most hits filed as cytotoxic. 0.76% of 410,000 active. AID 588856, 2011
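HepG2 CAGA-GFP cells (1000/well, DMEM with 1% FBS) received compound, then TGF-beta at 500 pg/mL final, and were incubated 18 hours at 37 degrees C. Viability was read by CellTiter-Glo luminescence. Media-only wells were set as complete cell-killing and DMSO as no toxicity.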
Numbers stand for hits; 0 = inactive; ? = inconclusive; - = no result shown; [ ] = another dose, or the depositor's remark. Unless noted, calls come from the whole dose curve; as a rule, active = well fitted curve in the direction sought with a large enough effect; inconclusive = small, poorly fitted or top-dose-only effect, or another doubt; inactive = no such curve, though single readings can be large; an effect the other way counts as inactive or inconclusive.

SMILES	ATXN viability	ATXN2 expr inh	TGFb SMAD3 inh	IL1B secr inh	HepG2 viability
Cc1ccc2cc(NC(=O)c3ccc(C(C)(C)C)cc3)ccc2n1	?	0	0	-101	0
CC1CCCN(c2ccc(C(=O)Nc3ccc4c(c3)OCO4)cc2[N+](=O)[O-])C1 (stereo unspecified)	0	0	0	-66	0
Nc1nc(=O)n([C@@H]2O[C@H](CO)[C@@H](O)[C@@H]2F)cc1I	0	0	-	-	-
Clc1cccc(Cc2c(-c3ccco3)nc3ccc(Cl)cn23)c1	-	?	18µM	-59	0
COc1cccc(OC)c1OCCCOc1c(OC)cccc1OC	0	0	0	0	0
Cc1ccc(C(=O)N/C(=C\c2ccc(Br)cc2)c2nc(=S)[nH][nH]2)cc1	-	?	?	-79	13µM
CC(=O)N1CCc2cc(Br)cc(S(=O)(=O)N3CCC(C(=O)Nc4cccc(C)c4C)CC3)c21	0	0	0	-	0
CCn1nnc2cc(C(=O)Nc3cccc(C)c3C)ccc21	0	0	0	-	0
CC(C)c1ccc(C2C3=C(CC(c4ccco4)CC3=O)Nc3nc(C(F)(F)F)nn32)cc1 (stereo unspecified)	-	-	0	-	0
Cc1cc(Oc2ccc(C#N)cc2)nc(NCc2ccccc2)n1	0	0	0	?	8.91µM
CCc1ccccc1NC(=O)c1ccc(Cn2nc(N3CCN(c4ccccc4)CC3)ccc2=O)o1	?	20µM	?	-	0
C(=N\Nc1ccc2ccccc2n1)/c1ccc2c(c1)OCCO2	?	?	16µM	0	0
Cc1ccc2c(c1)c1c(c(=O)n(Cc3ccccc3)c(=O)n1Cc1ccccc1F)n2C	0	0	0	-	0
CCOc1ccc(-n2c(C)nc3cc(C(=O)NCCC4=CCCCC4)ccc32)cc1	0	0	18µM	-	0
Cc1cc(C)c(NC(=O)c2cc(S(=O)(=O)NCCC3=CCCCC3)ccc2F)c(C)c1	0	0	0	-	0
O=C(CCC1CCCCC1=O)c1ccccc1 (stereo unspecified)	0	0	0	0	0
C/C=C/C1=CC(=O)C[C@H](c2ccc(OC)c(OC)c2)C1	0	?	0	-97.5	0
COc1cccc(/C=N/Nc2cc(N3CCOCC3)ncn2)c1O	0	?	?	-89.9	0
C[C@@H]1[C@H](C)CC[C@]2(C(=O)O)CC[C@]3(C)C(=CC[C@@H]4[C@@]5(C)C[C@@H](O)[C@H](O)[C@@](C)(CO)[C@H]5CC[C@]43C)[C@@H]12	-	0	-	-	-
CCOC(=O)C(=NCC1CCCO1)NNc1ccccc1Cl (stereo unspecified)	0	0	0	0	1.3µM
O=c1[nH]c(=S)c2[nH]cnc2[nH]1	-	-	0	-	0
CCN(c1ccccc1)c1nnc(NC(=O)Nc2cccc(Br)c2)s1	-	-	0	-	0
COc1ccc(C(=O)N=c2nc(-c3ccccc3)n(-c3ccccc3)s2)cc1	-	-	0	-	0
COc1ccc(C(=O)Nc2cccc(/C(C)=N/NC(=O)c3ccc([N+](=O)[O-])c(C)c3)c2)cc1OC	?	?	0	0	0
CC(=O)N1CCN(C(=O)c2ccc(-n3c(C)ccc3C)cc2)CC1	0	0	0	-66.5	0
SMILES	ATXN viability	ATXN2 expr inh	TGFb SMAD3 inh	IL1B secr inh	HepG2 viability
COC(=O)C1=C(CCc2ccccc2)NC(=O)NC1c1ccc(Cl)cc1 (stereo unspecified)	0	0	?	-52.1	0
CC(C)(C)Nc1nc(N2CCCC2)nc(N2CCCC2)n1	?	?	?	0	0
Cn1c(N/N=C/c2c[nH]c3ccccc23)nc2ccccc21	?	0	?	-98.2	0
O=C(c1ccccc1)N1CCc2cc(CNS(=O)(=O)c3ccccc3Cl)ccc21	-	-	0	-	0
CC(C)NC(=O)c1cnc2sc(N3CCCCCC3)nn2c1=O	-	-	?	-	0
COc1ccc(CCN(C)C(=O)c2cc(-c3ccccc3)nc3ccc(C)cc23)cc1OC	0	0	0	0	0
CCN(CC)CCn1c2c(c(SCC(=O)Nc3nc4ccccc4s3)nc1=O)CCC2	?	0	0	-99	0
CCOC(=O)c1ccc(NC(=O)CCc2c(C)nc3c(c(C)nn3-c3ccccc3)c2C)cc1	0	0	0	-	0
CN1CCN(CCCNC(=O)Cn2c(-c3cccs3)cc3ccccc32)CC1	0	0	0	-	0
CCOC(=O)c1ccc(NS(=O)(=O)c2cn(C)c(C)n2)cc1	0	0	0	-	0
O=C(Cn1nc(-c2ccc(Cl)cc2)c2ccccc2c1=O)Nc1cccc(C(F)(F)F)c1	?	0	11µM	-	0
O=C1N[C@H](Cc2ccccc2)COC(=O)[C@@H](Cc2ccc(F)cc2)C/C=C\C[C@H]1CC(=O)N(CCO)Cc1ccccc1	?	?	?	-59	0
C/C=C/C1=CC(=O)C[C@H](c2ccc(Cl)cc2)C1	?	0	0	-82.1	0
O=C(c1cccs1)N1CCCc2cc(NS(=O)(=O)c3ccc(F)cc3)ccc21	?	0	?	-	0
CCNC(=S)Nc1ccc(C)c(Cl)c1	0	0	0	0	0
COc1cc(/C=C/C(=O)OCC(=O)NCc2ccc(F)cc2)ccc1O	0	0	0	0	0
Cc1ccc(NS(=O)(=O)c2ccc3nc(-c4ccccc4)[nH]c3c2)cc1Cl	?	?	?	-	16µM
CC1(C)CC(=O)CC2(C1)NCC(c1ccccc1)c1c2[nH]c2ccccc12 (stereo unspecified)	0	0[11.3 µM]	0	-69	0
Cc1sccc1Br	0	0	-	-	-
CCOC(=O)c1cccc(NC(=O)CSc2nc3cccnc3n2C)c1	0	0	0	-53	0
CN1C(=O)/C(=C/c2ccccc2Cl)Sc2ccc(C(=O)NCc3cccnc3)cc21	0	?	?	-69	0
Cc1cccc2sc(N(Cc3cccnc3)C(=O)c3cccs3)nc12	-	-	0	-	0
CCc1ccc(CNC(=O)c2cc3c(C)nc4ccccc4c3o2)cc1	?	20µM	?	0	0
Cc1nn(CC(=O)NCc2ccc(N(C)C)cc2)c(=O)c2c(C)n(-c3ccc(Cl)cc3)nc12	-	-	0	-	0
O=C(COC(=O)/C=C/C(=O)N1CCN(c2ccccc2)CC1)NC(c1ccccc1)c1ccccc1	?	0	?	-54	0
O=C(C[n+]1cccc2cc(Cl)ccc21)c1ccc2c(c1)CCCC2	-	-	0	-	0
C=CC[C@H](CC(=O)N(CCO)Cc1ccccc1)C(=O)N[C@H](COC(=O)[C@H](CC=C)CC(=O)OC(C)(C)C)Cc1ccccc1	22µM	0	?	0	0
CC(=O)c1ccc(NC(=O)c2sc(-n3nc(C)c(CCC(C)C)c3C)nc2C)cc1	0	0	0	-	0
